# CSC inhib: blocks cancer stem cells | 1.1% of 300,000 active | cancer stem cell-like cells viability, luminescence | AID 2717 | inhibition, % at 7.5 µM; in the data active = inhibition above about 75%; tested in HMLE shEcad cells
# Shn3 3UTR inh: Schnurri-3 reporter inhibition in Clone20 osteoblasts. Clone20 osteoblast Shn3 3'UTR firefly luciferase, 24 h. AID 588674. inhibition, % at 12.5 µM. 0.52% of 360,000 active;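 active = mean inhibition of at least 75% with every replicate also reaching 75%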;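 note: 0% = median of neutral control wells and 100% = pilot-screen positive control compound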
# Mdm2 MdmX PPI: inhibitors of human Mdm2/MdmX interaction; SaOS-2 split-luciferase Mdm2/MdmX complementation, luminescence; inhibition, % at 8 µM; 3% of 330,000 active; AID 485346;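 active = inhibition of at least 50% at 8 µM in the primary screen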
# Gli-Sufu antag: Gli-Sufu pathway antagonism. Sufu-KO-LIGHT fibroblasts, Gli luciferase reporter luminescence. inhibition, % at 5 µM. 0.74% of 340,000 active. AID 588413;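 active = inhibition above about 55%, limit read from the data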;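 note: 0% = DMSO-treated cells and 100% = wells with medium but no cells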
# PAX8 inh HTS: PAX8 transcriptional activity inhibition. RMG-I TPO-luciferase reporter, SteadyGlo, 24 h. 1.2% of 360,000 active. inhibition, % at 12.6 µM;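 active = mean replicate inhibition at least 60% with every replicate also reaching 60%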;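 note: luciferase light reporting Pax8 driven TPO promoter activity; plate controls were median of neutral control wells for no effect and mitoxantrone controls for full effect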
# Beta cell apopt: blocks beta cell apoptosis | 0.8% of 300,000 active | protection from apoptosis, % (concentration not given with the values) | INS-1E cytokine-induced death, ATP luminescence, 48 h; percent of positive-control rescue, neutral wells zero | AID 435005;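 active = Every replicate reaches about 75%, or at least half do and their mean reaches it too, limit read from the data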;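 note: 0% = cytokine-treated negative control wells and 100% = positive control rescue; higher means more ATP so stronger rescue from cytokine killing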
# * hit, by the source's call; . = not tested or not shown. Shown are actives, neighbours in structure and some others; about 4% of the full set was active somewhere.
SMILES,CSC inhib,Shn3 3UTR inh,Mdm2 MdmX PPI,Gli-Sufu antag,PAX8 inh HTS,Beta cell apopt
C[C@H]1CCCCO[C@H](CN(C)S(=O)(=O)c2ccc(Cl)cc2)[C@@H](C)CN([C@@H](C)CO)C(=O)c2cc(NS(=O)(=O)c3ccc(Cl)cc3)ccc2O1,.,.,.,.,83.3*,.
O=C1c2ccccc2C(=O)N1CC#CCN1CCN(C(c2ccccc2)c2ccccc2)CC1,96.1*,13.2,15.5,14.6,.,-1.9
O=C(Nc1ncccn1)c1cc([N+](=O)[O-])cc([N+](=O)[O-])c1,-16.0,12.7,-23.6,-1.6,6.9,-10.9
COc1ccc(-c2cn(CC[C@@H]3CC[C@@H](NC(=O)Cc4ccccn4)[C@@H](CO)O3)nn2)cc1,.,.,.,.,62.1*,.
COc1ccc(CN(C)C[C@@H]2Oc3c(NC(=O)Nc4ccccc4)cccc3C(=O)N([C@@H](C)CO)C[C@@H]2C)cc1,.,.,.,.,6.9,.
C/C=C/c1ccc([C@H]2[C@@H](CO)N(C(C)=O)C23CN(C(=O)NC2CCCCC2)C3)cc1,.,.,.,.,0.3,.
CO[C@@H]1CN(C)C(=O)c2cc(NC(=O)C3CC3)ccc2OC[C@@H](C)N(S(=O)(=O)c2ccc(Cl)cc2)C[C@H]1C,.,.,.,.,4.6,.
CCc1ccc(C2=NNC(=Nc3cccc(S(=O)(=O)N(C)C)c3)SC2)cc1,10.0,76.4,36.0,25.6,103.6*,120.2*
N#C[C@@H]1[C@@H](c2ccccc2-c2cccc(F)c2)[C@H](CO)N1C(=O)C1CCC1,.,.,.,.,3.8,.
COc1ccc([C@H]2[C@@H]3C=CCC[C@@]3(C)C(=O)N2Cc2ccccc2)cc1Cl,29.6,5.5,13.9,2.5,3.1,7.5
C[C@H]1CN([C@@H](C)CO)C(=O)c2cc(NC(=O)CCCCCC(=O)Nc3ccccc3N)ccc2O[C@@H]1CN(C)C(=O)Nc1cccc2ccccc12,.,.,.,.,13.6,.
CCN(CC)c1ccc(/C=N/NC(=O)Cc2cccs2)c(O)c1,29.3,21.3,.,10.3,13.0,91.5*
O=C(c1ccncc1)N1CC(=O)N2[C@H](CO)[C@H](c3ccc(-c4ccccc4)cc3)[C@H]2C1,.,.,.,.,-4.1,.
CC(C)NC(=O)Nc1cccc2c1O[C@@H](CN(C)Cc1ccc(Cl)c(Cl)c1)[C@@H](C)CN([C@@H](C)CO)C2=O,.,.,.,.,16.7,.
COc1cccc(-c2ccc3c(c2)[C@H]2[C@H](CCN2S(=O)(=O)c2ccc(F)cc2)[C@@H](CO)N3C)c1,.,.,.,.,67.3*,.
C[C@H](CO)N1C[C@H](C)[C@@H](CN(C)S(=O)(=O)c2ccc(Cl)cc2)Oc2ccc(NC(=O)Cc3cn(C)c4ccccc34)cc2C1=O,.,.,.,.,9.6,.
CCSc1nnc(-c2sc3nnc(-c4ccccc4)c(-c4ccccc4)c3c2N)o1,119.9*,26.4,17.6,6.2,.,18.9
O=C1C=C(c2ccccc2)CC(c2cccs2)C1n1cnc([N+](=O)[O-])c1 (stereo not drawn),.,8.1,11.9,8.1,.,4.3
Cc1cc(C)c2c(C)[nH]nc2n1,43.5,3.8,10.7,4.5,12.5,161.5*
C[C@@H]1CCCCO[C@@H](CN(C)Cc2ccc(C(F)(F)F)cc2)[C@H](C)CN([C@H](C)CO)C(=O)c2cc(NC(=O)Cc3ccccc3)ccc2O1,.,.,.,.,90.7*,.
C[C@@H]1CN([C@@H](C)CO)C(=O)Cc2cc(NC(=O)c3ccncc3)ccc2O[C@H]1CN(C)CC1CC1,.,.,.,.,-7.9,.
O=C(Nc1ccc(Cn2cccn2)cc1)c1ccc(COc2cccc(Br)c2)cc1,99.5*,17.0,-40.7,-84.0,13.2,-1.6
CCCS(=O)(=O)Nc1ccc(Nc2c3ccccc3nc3ccccc23)c(OC)c1,.,88.0*,.,79.1*,46.4,.
COc1ccc2c3c([nH]c2c1)[C@@H](CO)N(Cc1nccs1)CC31CN(C(=O)C2CCC2)C1,.,.,.,.,9.5,.
CCCC(=O)Nc1ccc2c(c1)C(=O)N(C)C[C@H](OC)[C@@H](C)CN(Cc1ccc(-c3ccccn3)cc1)[C@H](C)CO2,.,.,.,.,-40.2,.
SMILES,CSC inhib,Shn3 3UTR inh,Mdm2 MdmX PPI,Gli-Sufu antag,PAX8 inh HTS,Beta cell apopt
Cc1ccc2ccc(C(Nc3ccccc3)c3ccccc3)c(O)c2n1 (stereo not drawn),.,.,.,.,70.2*,.
Cc1ccc2nc(C)cc(Nc3ccc([N+](=O)[O-])cc3)c2c1,-10.8,48.3,.,26.1,95.6*,.
Clc1ccc2c(NCc3ccccc3)ccnc2c1,-13.5,90.4*,45.2,22.1,34.9,38.9
CCC(=O)Nc1ccc2c(c1)OC[C@@H](C)N(C(=O)c1ccc(F)cc1)C[C@@H](C)[C@@H](OC)CN(C)C2=O,.,.,.,.,-12.3,.
CC(=O)Nc1nc(C)cs1,-7.8,-20.5,19.2,2.7,-3.7,1.3
C[C@H]1CN([C@@H](C)CO)C(=O)c2cccc(NS(=O)(=O)c3cccs3)c2O[C@H]1CN(C)Cc1ccc(Cl)c(Cl)c1,.,.,.,.,21.8,.
C/C(=N\NC(=O)c1ccc(Cl)cc1)c1ccc(Br)s1,11.9,13.1,48.0,-22.2,.,10.7
COc1ccc(Br)cc1/C=N/NC(=O)c1cc(OC)c(OC)c(OC)c1,39.4,-0.1,-8.6,3.8,14.6,18.6
CCCC#Cc1ccc([C@@H]2[C@@H](C#N)N(S(=O)(=O)c3cccc(F)c3)[C@H]2CO)cc1,.,.,.,.,81.4*,.
CCCCCCN(C(=O)CCCCCN1C(=O)NC(c2ccc(-c3ccccc3)cc2)C(C(=O)OCc2ccccc2)=C1C)C(C(=O)NCCCC)c1ccccn1 (stereo not drawn),.,.,10.8,.,79.6*,.
C[C@@H]1CN([C@H](C)CO)C(=O)c2cc(NS(=O)(=O)c3ccc(F)cc3)ccc2O[C@@H](C)CCCCO[C@H]1CN(C)S(=O)(=O)c1ccc(Cl)cc1,.,.,.,.,98.4*,.
O=C(Nc1ccc(F)cc1)N1CCCCN2[C@H](CO)[C@@H](c3ccc(C4=CCCCC4)cc3)[C@H]2C1,.,.,.,.,73.6*,.
CCCCCCCCOC(=O)c1c(CSC(=N)N)n(C)c2cc(Br)c(OC(C)=O)cc12,76.3*,-13.0,-4.7,23.1,33.2,-1.5
CC(=NCc1cccc(Cl)c1)c1nc(-c2ccco2)oc1O,100.2*,29.4,5.7,-2.4,-32.5,-3.8
O=S(=O)(c1ccccc1)N1CC[C@@H]2[C@H](CO)Nc3ccc(Br)cc3[C@@H]21,.,.,.,.,-16.1,.
CCOC(=O)Nc1ccc2c(c1)C(=NO)c1ccccc1-2,.,92.1*,.,-51.6,-82.8,.
COc1ccc(S(=O)(=O)N2CCCCN3[C@H](CO)[C@H](c4ccc(C#CC(C)C)cc4)[C@H]3C2)cc1,.,.,.,.,76.8*,.
Cc1cccn2c(/C=N/OCc3cccc(F)c3)c(-c3ccc(Cl)cc3)nc12,84.9*,10.8,20.7,4.9,.,5.3
O=C(C[C@@H]1C[C@H]2c3cc(NS(=O)(=O)c4ccc(F)cc4)ccc3O[C@H]2[C@H](CO)O1)NCc1ccc(Oc2ccccc2)cc1,.,.,.,.,100.5*,.
CN1CCN(C(=O)C[C@@H]2CC[C@@H]3[C@H](COC[C@@H](O)CN3CC3CCCCC3)O2)CC1,.,.,.,.,-3.6,.
Cc1cccc(C(=O)N/N=C/c2ccc(OC3CSC3)cc2)c1,76.2*,-10.3,-23.4,8.1,.,4.0

# Bioassay records deposited in PubChem by several laboratories.
